Inconclusive results are not listed. Unmarked numbers belong to inactive results. Activity calls are given as the source filed them. Calls come from the whole dose curve.
% is set by controls: 0 for no effect and ±100 for the full control effect.

A short description of this test: qHTS assay to identify small molecule agonists of H2AX - cell viability counter screen (AID 1224847). Note: top concentration of the series differs between compounds; nearly all actives have a fitted effect of over 30% in size. The settings on record: CHO-K1 viability, CellTiter-Glo luminescence, 3 h; series mostly up to 154 µM. In outline: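 Wild-type CHO-K1 cells (10% FBS medium) were plated overnight at 37C, exposed to compounds at 15 concentrations for 3 hr at 37C (0.76% DMSO final), and viability was read as CellTiter-Glo luminescence after 30 min at room temperature.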
`Clc1cc(Cl)c(Cl)nc1Cl`: the molecule was called inactive.

For the molecule `C[C@@H]1CCC[C@H](C)N1`, the molecule was classed as inactive.

For `CCOC(=O)OC(C)OC1=C(C(=O)Nc2ccccn2)N(C)S(=O)(=O)c2ccccc21` (stereo unspecified), the call was inactive. Turning to `O=C(O)CC(C(=O)O)S(=O)(=O)O` (stereo unspecified), the outcome was inactive. Take `[O-][n+]1cccc(CO)c1`: the result was inactive. Consider `CC(=O)c1ccccc1[N+](=O)[O-]`, for which the call was inactive. Turning to `Cc1cccc(C)c1NC(=O)CC12CCCN1CCC2`, the result was inactive.

Turning to `OCCCCCO`, the molecule was classed as inactive. Turning to `CC(COc1ccccc1)NN` (stereo unspecified), the molecule was called inactive. As to `NS(=O)(=O)Cc1noc2ccccc12`, the molecule was called inactive. On to `Cc1cc(C)c(N=Nc2c(O)c(S(=O)(=O)O)cc3cc(S(=O)(=O)O)ccc23)cc1C`, for which the activity change, negative = cytotoxicity is -10.4% [at 14 µM]. For the molecule `Nc1c2c(nc3c1CCC3)CCCC2`, the molecule was called inactive. Regarding `O=S(=O)(O)c1cccc2c(S(=O)(=O)O)cccc12`, the outcome was inactive.

In the case of `CNCC(O)c1ccc(O)c(O)c1` (stereo unspecified), the outcome was inactive.

Turning to `O=S(=O)(O)c1cccc(S(=O)(=O)O)c1`, the call was inactive.

As to `CC[C@H]1OC(=O)[C@H](C)[C@@H](O[C@H]2C[C@@](C)(OC)[C@@H](O)[C@H](C)O2)[C@H](C)[C@@H](O[C@@H]2O[C@H](C)C[C@H](N(C)C)[C@H]2O)[C@](C)(OC)C[C@@H](C)C(=O)[C@H](C)[C@@H](O)[C@]1(C)O`, the result was inactive.

Turning to `C=CCCCCCCCCC(=O)OCC`, the outcome was inactive. For `C=CCCC(=O)O`, the result was inactive. Turning to `O=Cc1cccc(Br)c1`, the result was inactive. In the case of `CN1C(C)(C)CC(O)CC1(C)C`, the result was inactive.

`C[N+]1(CC2COC(c3ccccc3)(c3ccccc3)O2)CCCCC1` (stereo unspecified): the activity change, negative = cytotoxicity was -1.84% [at 31.6 µM].

The record behind these values is PubChem BioAssay (Tox21).
